FPR binder – binds the human formylpeptide receptor FPR; P21462; FPR-expressing cells, fluorescent ligand binding, flow cytometry; inhibition, % (concentration not given with the values); hit rate 0.74% among 24,000;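 also: 0% = buffer wells and 100% = receptor blocker peptide wells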
Target sequence (P21462 whole entry, looked up): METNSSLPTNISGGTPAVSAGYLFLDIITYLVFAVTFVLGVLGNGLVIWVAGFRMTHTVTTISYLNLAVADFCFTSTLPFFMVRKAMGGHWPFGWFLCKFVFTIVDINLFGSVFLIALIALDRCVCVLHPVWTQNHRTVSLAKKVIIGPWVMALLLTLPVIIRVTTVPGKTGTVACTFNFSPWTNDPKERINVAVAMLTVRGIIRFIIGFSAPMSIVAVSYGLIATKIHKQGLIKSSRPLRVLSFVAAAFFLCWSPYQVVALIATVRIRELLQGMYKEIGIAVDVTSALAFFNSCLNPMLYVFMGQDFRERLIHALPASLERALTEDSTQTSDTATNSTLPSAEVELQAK
FPRL1 binder – ligands of human FPRL1, also counter-screen for FPR ligands. P25090. FPRL1-expressing cells, fluorescent ligand binding inhibition, flow cytometry. inhibition, % (concentration not given with the values). hit rate 0.3% among 24,000. AID 441;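 also: 0% = buffer alone and 100% = receptor blocker peptide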
QS inhibitor – blocks AIP-induced quorum sensing reporter in S. aureus; S. aureus RN6390 RNAIII-GFP reporter, flow cytometry 3 h; inhibition, % at 2 µM; hit rate 0.3% among 24,000; AID 527;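 active = share of bacteria positive for the green fluorescent reporter and its mean brightness both inhibited by 50% or more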;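 also: 0% = AIP-stimulated control and 100% = unstimulated bacteria without AIP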
* marks the source's active call; other numbers are inactive results; ? = inconclusive; . = no result shown; ! = repeats disagree. An excerpt weighted towards active compounds, which were near 0.96% of everything screened. Rule as the data show it, unless noted: active = inhibition above about 30%; inconclusive = no clear call, values can overlap the other calls; inactive = below that.

SMILES	FPR binder	FPRL1 binder	QS inhibitor
O=C(Nc1nc2c(s1)CCc1ccccc1-2)c1cccs1	-5	-14	79*
CCOC(=O)N1CCC(NC(=O)C2CCC(Cn3c(=O)[nH]c4ccccc4c3=O)CC2)CC1 (configuration not stated)	4	-1	1
CCN1CCN(Cc2ccc(NC(=O)Nc3cccs3)cc2)CC1	1	4	2
O=C(C1=C(O)C(=O)N(CCN2CCOCC2)C1c1cccnc1)c1cc2ccccc2o1 (configuration not stated)	11	8	.
O=C(NC1CCCC1)C1CC1c1ccccc1 (configuration not stated)	26	46*	0
O=C(O)CC(C(=O)Nc1cccc(C(F)(F)F)c1)C1CCCO1 (configuration not stated)	-3	2	0
CC(NC(=O)CNC(=O)OCc1ccccc1)C(=O)N1CC(O)CC1C(=O)OCc1ccccc1 (configuration not stated)	2	-4	-5
N#Cc1c(C(F)(F)F)cc(-c2ccccc2)nc1SCc1nc(N)nc(N2CCOCC2)n1	?	47*	-4
Cc1ccc(C(=O)C2=C(O)C(=O)N(CCCn3ccnc3)C2c2ccc(OC(C)C)cc2)o1 (configuration not stated)	65*	-2	.
COc1ccc(C2C(C(=O)c3ccco3)=C(O)C(=O)N2CCOCCO)cc1OC (configuration not stated)	-4	4	.
CCOc1ccc(C2C(C(=O)c3ccco3)=C(O)C(=O)N2CCCn2ccnc2)cc1 (configuration not stated)	70*	1	.
CCC(CC)C(=O)Nc1c2cnn(-c3ccccc3)c2nc(=O)n1-c1ccccc1	83*	4	-2
Cc1nc2c(C#N)c(C)[nH]n2c(=O)c1Cc1ccccc1	32*	2	.
O=C(C1=C(O)C(=O)N(Cc2ccccc2)C1c1ccncc1)c1ccco1 (configuration not stated)	32*	2	0
CCOC(=O)Cn1c(=NC(=O)CSC(C)=O)sc2cc(OC)ccc21	25	15	0
CCOc1ccccc1NC(=O)NC1CCN(CC(=O)Nc2ccc3c(c2)OCCO3)CC1	0	-1	-2
CCCCCSc1nc2c(cnn2-c2ccccc2)c(=O)[nH]1	-3	2	4
N#Cc1c(NC(=O)COC(=O)C2CC3C=CC2C3)oc(-c2ccccc2)c1-c1ccccc1 (configuration not stated)	-7	-4	91*
CCc1ccc2[nH]c(=O)c(CN(CCCN3CCOCC3)C(=O)Nc3ccc(Cl)cc3)cc2c1	.	.	94*
O=C1C2CCCN2C(c2ccc(F)cc2)N1c1cccc(Cl)c1 (configuration not stated)	-4	-1	-4
Cc1ccc(NC(=O)c2cc(C)on2)cc1	-4	-1	76*
COc1ccc2ccccc2c1C1CC(=O)N2CN(Cc3ccco3)CSC2=C1C#N (configuration not stated)	1	-3	-1
CCCOc1ccc(C2C(C(=O)c3ccco3)=C(O)C(=O)N2CCN2CCOCC2)cc1OC (configuration not stated)	20	-4	.
COc1ccc(NC(=O)CSc2nccn2-c2ccccc2)c(OC)c1	5	-3	0
COc1cccc2c1C(=O)c1c(O)c3c(c(O)c1C2=O)C[C@@](O)(C(C)=O)C[C@@H]3O[C@H]1C[C@H](N)[C@H](O)[C@H](C)O1	-15	32*	-13
SMILES	FPR binder	FPRL1 binder	QS inhibitor
CC1(C)S[C@@H]2[C@H](NC(=O)Cc3ccccc3)C(=O)N2[C@H]1C(=O)O	48*	8	-2
Cc1ccc(C2/C(=C(/O)c3ccc(Cl)cc3)C(=O)C(=O)N2CC2CCCO2)o1 (configuration not stated)	60*	-2	.
O=C(CNC(=O)c1ccccc1C(=O)O)c1ccccc1	3	3	-2
CCOCCCNC(=O)CN1C(=O)CSc2cc(S(=O)(=O)N3CCCCCC3)ccc21	3	-4	0
Cc1cc(C)c2cc(CN(CCN3CCCC3)C(=O)Nc3ccc(F)cc3)c(=O)[nH]c2c1	.	.	0
CCC(C)(C(=O)Nc1ccc2c(c1)OCCO2)N(C(C)=O)c1ccc(C(N)=O)cc1 (configuration not stated)	17	-3	0
CCOC(=O)C(C)Sc1nnc(Cn2c(=O)sc3ccccc32)n1-c1ccccc1 (configuration not stated)	-1	8	-7
COCCCNC(=O)CS(=O)(=O)Cc1nc(-c2cccc(OC)c2)oc1C	10	0	6
Cc1c(C)c2cc(Cl)c(O)c(CN3CCCCC3)c2oc1=O	38*	50*	0
CCCC(=O)Nc1cc(C)c2c(=O)oc3ccccc3c2n1	-5	-1	1
COc1ccccc1OCC(=O)Nc1oc(-c2ccccc2)c(-c2ccccc2)c1C#N	.	.	1
CCc1ccc(-c2nc(CN3CCC(C(=O)NCc4ccco4)CC3)c(C)o2)cc1	-6	0	-4
COC(=O)c1ccccc1NC(=O)COc1ccc(S(=O)(=O)N2CCCC2)cc1C	-3	5	0
CC1Cc2ccccc2N1C(=O)c1cnc2ccccn2c1=O (configuration not stated)	-1	11	0
COc1ccc(CCNC(=O)C2CCN(Cc3nc(-c4cccc(Cl)c4)oc3C)CC2)cc1OC	2	-1	2
N#Cc1c[nH]n2c(=O)cc(Cc3ccccc3)nc12	0	-4	.
O=C(O)C1CC1c1ccc(Br)cc1 (configuration not stated)	-2	0	9
O=P1(O)C=C(c2ccccc2)NC(c2ccccc2)=C1	10	-1	0
CCOC(=O)CSc1nc2nc(C)cc(C)n2n1	8	3	-1
CCCCc1cc(=O)oc2c(CN3CCCC3)c(O)c(Cl)cc12	0	-2	5
COc1cc(C2C(C(=O)c3cccs3)=C(O)C(=O)N2c2cc(C)on2)ccc1O (configuration not stated)	12	3	.
CCOC(=O)c1[nH]c(C)c(/C(O)=C2\C(=O)C(=O)N(CCCN3CCOCC3)C2c2cccnc2)c1C (configuration not stated)	-6	-2	.
CC[C@H]1OC(=O)C[C@@H](O)[C@H](C)[C@@H](O[C@@H]2O[C@H](C)C[C@H](N(C)C)[C@H]2O)[C@@H](CC=O)C[C@@H](C)C(=O)C=C[C@]2(C)O[C@H]2[C@@H]1C	8	10	51*
O=C(NCCC1=CCCCC1)C1CCCN(S(=O)(=O)c2cnc[nH]2)C1 (configuration not stated)	0	1	9
COc1ccc(NC(=O)C(c2ccc(C)cc2)N(C)C(=O)c2cnccn2)cc1 (configuration not stated)	18	38*	3
SMILES	FPR binder	FPRL1 binder	QS inhibitor
CCC(=O)O[C@@H]1CC(=O)O[C@H](C)CC=CC=C[C@@H](O)[C@H](C)C[C@H](CC=O)[C@H](O[C@H]2O[C@H](C)[C@@H](O[C@H]3C[C@@](C)(O)[C@@H](OC(=O)CC)[C@H](C)O3)[C@H](N(C)C)[C@H]2O)[C@H]1OC	-4	0	51*
Cc1ccnc(NC2c3ccccc3C(=O)N2Cc2ccccc2Cl)c1 (configuration not stated)	-6	4	-4
O=c1c2c(nc3c(-c4cccc5ccccc45)c[nH]n13)CCC2	-14	-1	.
Cc1cc(NC(=O)CC(C)(C)C)nc2c1c(=O)oc1ccccc12	7	-10	72*!
O=S(CC(O)COCc1ccc(Cl)cc1)c1ccccn1 (configuration not stated)	-1	3	-2
CS(=O)(=O)NCCSCc1c(F)cccc1Cl	-2	0	0
Cc1ccc(Nc2nc(C3CC3)cs2)cc1	34*	8	-6
COc1ccc2nc(Nc3nc(C)c(C(C)=O)s3)sc2c1	6	59*	-4

Assay outcomes (PubChem BioAssay)
